From the supplement of paper PMC11732987, “Enantioselective OTUD7B fragment discovery through chemoproteomics screening and high-throughput optimisation” (Communications Chemistry, 2025)

How the values were obtained:
Test in all cases: log2 ratio of Biotin-Ahx-Ub-VS probe labelling (fragment/DMSO); higher = less target engagement (more negative = stronger competition), active = hit call of the paper (q ≤ 0.05, log2 ratio ≤ -1)
Settings in all cases: compound concentration: 200 uM; treatment time: 3 h
[1] = molecular target: T1, OTUD6B (UniProt Q8N6M0)
T1 sequence (whole entry): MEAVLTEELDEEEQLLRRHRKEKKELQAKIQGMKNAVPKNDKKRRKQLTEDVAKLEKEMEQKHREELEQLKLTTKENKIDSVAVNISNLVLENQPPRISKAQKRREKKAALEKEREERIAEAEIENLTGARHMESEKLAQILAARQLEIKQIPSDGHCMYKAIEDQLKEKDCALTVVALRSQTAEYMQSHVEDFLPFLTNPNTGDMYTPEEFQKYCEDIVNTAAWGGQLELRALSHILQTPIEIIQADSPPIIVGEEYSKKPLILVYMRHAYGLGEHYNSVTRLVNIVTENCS
Summary of the method: (§1)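 The table lists average log2 ratios of fragment over vehicle, from an unpaired t-test on global-median-normalised Spectronaut label-free quantities. Proteins with ≥2 unique peptides were used. Samples were HEK293T lysate (495 µg) treated in triplicate with fragment at 200 µM or vehicle for 3 h, then with Biotin-Ahx-Ub-VS (0.5 µM final) for 1 h, with labelled DUBs NeutrAvidin-enriched and run by diaPASEF LC-MS/MS.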

[2] = molecular target: T2, OTUD7B (UniProt Q6GQQ9)
T2 sequence (whole entry): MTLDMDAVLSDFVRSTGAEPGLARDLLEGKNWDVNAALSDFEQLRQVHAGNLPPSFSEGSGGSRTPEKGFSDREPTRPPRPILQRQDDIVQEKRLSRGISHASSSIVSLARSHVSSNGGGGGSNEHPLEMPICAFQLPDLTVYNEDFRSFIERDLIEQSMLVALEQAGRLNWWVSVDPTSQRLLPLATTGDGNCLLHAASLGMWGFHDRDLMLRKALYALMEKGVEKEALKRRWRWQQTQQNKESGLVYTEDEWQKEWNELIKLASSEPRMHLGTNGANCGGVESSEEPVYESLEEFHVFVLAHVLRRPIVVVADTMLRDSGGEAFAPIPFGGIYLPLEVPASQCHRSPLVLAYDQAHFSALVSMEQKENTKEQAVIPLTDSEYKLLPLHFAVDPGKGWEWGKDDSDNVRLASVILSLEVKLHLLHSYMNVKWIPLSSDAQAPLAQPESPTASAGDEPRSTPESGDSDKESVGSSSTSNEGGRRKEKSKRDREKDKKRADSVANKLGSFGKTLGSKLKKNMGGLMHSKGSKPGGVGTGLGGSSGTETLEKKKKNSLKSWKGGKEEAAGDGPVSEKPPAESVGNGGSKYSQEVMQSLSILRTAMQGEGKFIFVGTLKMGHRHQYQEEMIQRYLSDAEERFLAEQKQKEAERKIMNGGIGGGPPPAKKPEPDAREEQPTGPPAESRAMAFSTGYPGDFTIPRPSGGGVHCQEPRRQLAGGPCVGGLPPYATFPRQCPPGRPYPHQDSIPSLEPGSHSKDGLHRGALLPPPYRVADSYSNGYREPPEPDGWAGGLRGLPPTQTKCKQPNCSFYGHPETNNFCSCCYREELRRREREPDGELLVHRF
Summary of the method: as §1

[3] = molecular target: PRPF8 (UniProt Q6P2Q9)
Summary of the method: as §1

[4] = molecular target: T3, PSMD7 (UniProt P51665)
T3 sequence (whole entry): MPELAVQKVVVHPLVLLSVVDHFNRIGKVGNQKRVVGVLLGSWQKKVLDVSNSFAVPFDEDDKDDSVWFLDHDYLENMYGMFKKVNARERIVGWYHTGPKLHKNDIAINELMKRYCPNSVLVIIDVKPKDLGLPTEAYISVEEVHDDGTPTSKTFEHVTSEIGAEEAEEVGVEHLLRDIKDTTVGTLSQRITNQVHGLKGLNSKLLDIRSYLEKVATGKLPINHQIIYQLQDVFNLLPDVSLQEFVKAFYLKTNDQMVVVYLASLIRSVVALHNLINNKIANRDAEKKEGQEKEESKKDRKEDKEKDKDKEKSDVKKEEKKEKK
Summary of the method: as §1

[5] = molecular target: UCHL1 (UniProt P09936)
Chain of UCHL1 (P09936 whole entry, looked up): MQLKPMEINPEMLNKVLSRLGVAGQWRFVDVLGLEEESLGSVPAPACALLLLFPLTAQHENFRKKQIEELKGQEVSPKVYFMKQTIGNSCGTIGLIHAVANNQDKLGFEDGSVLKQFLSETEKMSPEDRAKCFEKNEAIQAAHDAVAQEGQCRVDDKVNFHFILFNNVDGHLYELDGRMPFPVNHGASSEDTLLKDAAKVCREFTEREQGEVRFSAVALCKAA
Summary of the method: as §1

[6] = molecular target: T4, UCHL3 (UniProt P15374)
T4 sequence (whole entry): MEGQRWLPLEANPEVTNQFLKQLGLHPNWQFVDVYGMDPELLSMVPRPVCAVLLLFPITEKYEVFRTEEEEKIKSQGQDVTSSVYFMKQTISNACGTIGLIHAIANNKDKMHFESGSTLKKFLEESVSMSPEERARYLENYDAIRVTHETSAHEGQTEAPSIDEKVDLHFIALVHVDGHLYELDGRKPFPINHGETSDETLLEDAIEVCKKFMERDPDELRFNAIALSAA
Summary of the method: as §1

[7] = molecular target: T5, UCHL5 (UniProt Q9Y5K5)
T5 sequence (whole entry): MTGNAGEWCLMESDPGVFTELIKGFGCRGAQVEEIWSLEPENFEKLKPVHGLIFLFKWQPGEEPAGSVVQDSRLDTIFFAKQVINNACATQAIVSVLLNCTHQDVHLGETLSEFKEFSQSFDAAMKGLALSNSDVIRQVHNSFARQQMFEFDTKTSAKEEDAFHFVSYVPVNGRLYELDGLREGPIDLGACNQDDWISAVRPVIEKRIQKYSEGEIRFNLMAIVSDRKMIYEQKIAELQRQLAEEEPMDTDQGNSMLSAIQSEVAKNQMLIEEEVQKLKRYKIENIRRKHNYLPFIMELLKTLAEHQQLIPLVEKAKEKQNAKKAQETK
Summary of the method: as §1

[8] = molecular target: USP10 (UniProt Q14694)
Chain of USP10 (Q14694 whole entry): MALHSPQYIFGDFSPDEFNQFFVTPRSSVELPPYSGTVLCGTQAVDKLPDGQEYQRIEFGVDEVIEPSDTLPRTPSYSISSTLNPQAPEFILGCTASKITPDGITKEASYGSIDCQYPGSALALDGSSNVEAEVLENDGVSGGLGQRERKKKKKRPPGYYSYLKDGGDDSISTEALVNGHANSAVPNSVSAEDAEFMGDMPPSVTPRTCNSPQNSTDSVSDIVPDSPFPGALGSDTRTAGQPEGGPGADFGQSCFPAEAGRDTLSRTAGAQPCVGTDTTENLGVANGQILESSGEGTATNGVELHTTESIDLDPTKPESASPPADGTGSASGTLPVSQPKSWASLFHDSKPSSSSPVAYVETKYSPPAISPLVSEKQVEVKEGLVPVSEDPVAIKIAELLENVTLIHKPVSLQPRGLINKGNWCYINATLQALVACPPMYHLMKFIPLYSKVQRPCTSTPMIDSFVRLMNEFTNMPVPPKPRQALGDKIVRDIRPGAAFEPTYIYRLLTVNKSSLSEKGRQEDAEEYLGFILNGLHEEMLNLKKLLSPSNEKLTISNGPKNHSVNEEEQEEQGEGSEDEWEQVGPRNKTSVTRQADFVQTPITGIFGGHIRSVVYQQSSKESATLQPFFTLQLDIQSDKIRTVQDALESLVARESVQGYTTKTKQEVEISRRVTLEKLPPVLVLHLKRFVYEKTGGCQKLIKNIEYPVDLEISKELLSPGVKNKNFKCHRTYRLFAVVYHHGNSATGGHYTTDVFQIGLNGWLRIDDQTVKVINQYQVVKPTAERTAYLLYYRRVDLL
Summary of the method: as §1

[9] = molecular target: T6, USP15 (UniProt Q9Y4E8)
T6 sequence (whole entry): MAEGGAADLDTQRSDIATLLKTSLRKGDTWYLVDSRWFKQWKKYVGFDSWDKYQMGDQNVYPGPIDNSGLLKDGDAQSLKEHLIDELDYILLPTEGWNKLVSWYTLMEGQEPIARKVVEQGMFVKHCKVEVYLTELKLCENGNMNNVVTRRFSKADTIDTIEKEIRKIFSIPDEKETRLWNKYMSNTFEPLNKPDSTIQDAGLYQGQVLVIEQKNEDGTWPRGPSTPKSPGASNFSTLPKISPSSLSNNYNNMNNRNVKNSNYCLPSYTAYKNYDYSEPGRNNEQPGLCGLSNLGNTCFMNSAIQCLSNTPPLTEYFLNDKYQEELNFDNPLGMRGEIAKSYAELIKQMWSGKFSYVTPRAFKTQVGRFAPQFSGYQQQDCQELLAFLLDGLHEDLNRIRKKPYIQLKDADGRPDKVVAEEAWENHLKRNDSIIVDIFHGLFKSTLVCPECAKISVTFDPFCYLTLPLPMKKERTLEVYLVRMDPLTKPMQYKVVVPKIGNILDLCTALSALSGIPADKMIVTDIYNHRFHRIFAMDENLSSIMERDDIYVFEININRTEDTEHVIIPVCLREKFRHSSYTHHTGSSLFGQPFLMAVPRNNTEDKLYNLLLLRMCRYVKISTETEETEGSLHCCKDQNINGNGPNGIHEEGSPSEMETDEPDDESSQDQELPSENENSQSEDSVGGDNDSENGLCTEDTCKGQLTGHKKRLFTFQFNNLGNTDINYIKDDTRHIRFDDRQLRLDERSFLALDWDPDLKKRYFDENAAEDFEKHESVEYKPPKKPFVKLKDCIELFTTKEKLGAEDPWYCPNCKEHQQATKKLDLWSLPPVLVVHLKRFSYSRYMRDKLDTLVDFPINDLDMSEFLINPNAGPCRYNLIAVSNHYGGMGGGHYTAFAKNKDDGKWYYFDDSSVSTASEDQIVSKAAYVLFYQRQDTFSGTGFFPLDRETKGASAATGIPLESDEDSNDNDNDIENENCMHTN
Summary of the method: as §1

[10] = molecular target: USP16 (UniProt Q9Y5T5)
Chain of USP16 (Q9Y5T5 whole entry, looked up): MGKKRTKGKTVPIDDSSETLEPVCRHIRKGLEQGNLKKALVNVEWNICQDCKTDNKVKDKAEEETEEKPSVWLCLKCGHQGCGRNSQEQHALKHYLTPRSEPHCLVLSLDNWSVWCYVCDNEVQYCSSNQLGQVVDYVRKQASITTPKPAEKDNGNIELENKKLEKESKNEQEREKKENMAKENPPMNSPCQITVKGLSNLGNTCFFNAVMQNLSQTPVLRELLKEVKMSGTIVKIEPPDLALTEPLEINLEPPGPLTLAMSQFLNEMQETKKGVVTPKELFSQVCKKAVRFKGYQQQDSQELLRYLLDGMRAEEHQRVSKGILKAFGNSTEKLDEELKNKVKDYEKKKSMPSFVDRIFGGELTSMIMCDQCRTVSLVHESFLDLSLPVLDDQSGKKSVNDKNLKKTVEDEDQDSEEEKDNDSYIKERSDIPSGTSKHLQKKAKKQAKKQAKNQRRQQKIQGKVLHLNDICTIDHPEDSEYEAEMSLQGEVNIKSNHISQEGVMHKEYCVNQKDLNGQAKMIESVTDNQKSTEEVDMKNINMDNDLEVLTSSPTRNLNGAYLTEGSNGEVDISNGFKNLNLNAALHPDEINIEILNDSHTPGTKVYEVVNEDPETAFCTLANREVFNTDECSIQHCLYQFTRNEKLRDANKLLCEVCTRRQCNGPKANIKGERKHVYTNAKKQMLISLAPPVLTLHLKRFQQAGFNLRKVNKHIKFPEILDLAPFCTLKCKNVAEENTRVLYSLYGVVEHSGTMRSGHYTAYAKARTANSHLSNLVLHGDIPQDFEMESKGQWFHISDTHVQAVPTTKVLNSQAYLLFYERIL
Summary of the method: as §1

Measured: log2 ratio of Biotin-Ahx-Ub-VS probe labelling

CN(C(=O)CCl)c1nc2ccccc2s1
inactive: [1] -0.243 | [2] -0.119 | [3] 0.183 | [4] 0.069 | [5] -0.925 | [6] 0.484 | [7] -0.343 | [8] -0.116 | [9] -0.217 | [10] 0.0425
